# “And” between values parts separate entries of the source, which are not always exact repeats. Equal entries are not always repeated. The panel holds about 79,000 compounds, 15% with a hit somewhere; the sample as a whole holds those more often. Some structures have more than one record in an assay (separate samples or runs), and their calls can disagree. The source made the active and inactive calls. No stated cut-off is given here; in the data, active means growth inhibition above about 70%; inactive means the rest.
# Key:
# [1] = NCI Yeast Anticancer Drug Screen. Data for the mlh1 strain (AID 171);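 further: 0% = growth of vehicle-treated control cultures of the same strain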; settings: S. cerevisiae mlh1 strain growth inhibition, stronger effect = higher value
# In short: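 Inhibition values reflect reduced yeast growth in the presence of compound, referenced to vehicle controls, using a strain chosen for its alteration in DNA repair or cell cycle control.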
# [2] = NCI Yeast Anticancer Drug Screen. Data for the sgs1 strain (AID 173);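 further: 0% = growth of vehicle-only control cultures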; settings: S. cerevisiae sgs1 mutant, stronger effect = higher value
# In short: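 Vehicle-treated cultures served as reference for growth inhibition of a yeast strain altered in DNA damage repair or cell cycle control after compound exposure.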
# [3] = NCI Yeast Anticancer Drug Screen. Data for the mlh1 rad18 strain (AID 175); settings: S. cerevisiae mlh1 rad18 strain growth inhibition, stronger effect = higher value
# In short: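 Inhibition values reflect reduced growth of mutant yeast versus vehicle-treated controls following compound exposure; the mutations affect DNA damage repair.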
# [4] = NCI Yeast Anticancer Drug Screen. Data for the wt1 strain (AID 149);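 further: 0% = growth of vehicle-treated wt1 cultures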; settings: S. cerevisiae wt1 strain (SPY 50644) growth inhibition, stronger effect = higher value
# In short: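 Yeast wt1 strain exposed to compounds; growth inhibition measured relative to vehicle-treated controls.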
# [5] = NCI Yeast Anticancer Drug Screen. Data for the rad50EPP+ strain (AID 151);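 further: 0% = growth of vehicle-treated control cultures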; settings: S. cerevisiae rad50 mutant strain, stronger effect = higher value
# In short: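 Genetically defined yeast (rad50EPP+, DNA damage repair alteration) is grown with compound, and inhibition of growth is expressed relative to vehicle-treated controls.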
# [6] = NCI Yeast Anticancer Drug Screen. Data for the mgt1 strain (AID 153); settings: S. cerevisiae mgt1 mutant growth inhibition, stronger effect = higher value
# In short: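 In the mgt1 strain, test compounds were added and growth inhibition was determined relative to vehicle-treated controls.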
# [7] = NCI Yeast Anticancer Drug Screen. Data for the rad50 strain (AID 155);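 further: 0% = growth of vehicle-only cultures of the same strain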; settings: S. cerevisiae rad50 strain growth inhibition, stronger effect = higher value
# In short: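 Yeast carrying a defined DNA repair defect were exposed to test compounds, and growth was compared with vehicle-treated controls to give percent inhibition.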
# [8] = NCI Yeast Anticancer Drug Screen. Data for the mec2-1 strain (AID 157); settings: S. cerevisiae mec2-1 strain, stronger effect = higher value
# In short: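 Each compound was tested on mec2-1 yeast, a strain altered in DNA damage repair or cell cycle control. Growth inhibition is reported relative to vehicle.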
# [9] = NCI Yeast Anticancer Drug Screen. Data for the rad14 strain (AID 159);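 further: 0% = growth of vehicle-treated control cultures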; settings: S. cerevisiae rad14 strain growth inhibition, stronger effect = higher value
# In short: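 Yeast cells carrying a defined DNA-repair defect were exposed to compounds, and growth inhibition was calculated relative to vehicle-treated control cultures.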
# [10] = NCI Yeast Anticancer Drug Screen. Data for the sgs1 mgt1 strain (AID 161);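 further: 0% = growth of cultures given vehicle only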; settings: S. cerevisiae sgs1 mgt1 strain, stronger effect = higher value
# In short: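 Test agents were incubated with a DNA-repair-mutant yeast strain. Growth was then read and compared against vehicle-treated controls.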
# [11] = NCI Yeast Anticancer Drug Screen. Data for the CLN2oe strain (AID 163);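 further: 0% = growth of vehicle-only control cultures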; settings: S. cerevisiae CLN2oe strain, stronger effect = higher value
# In short: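 First, the altered yeast strain was treated with each compound; second, its growth was measured; finally, inhibition was derived by comparison with vehicle controls.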
# [12] = NCI Yeast Anticancer Drug Screen. Data for the cln2 rad14 strain (AID 165);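 further: 0% = growth equal to vehicle treated cultures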; settings: S. cerevisiae cln2 rad14 strain, stronger effect = higher value
# In short: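 Test compounds were added to cln2 rad14 yeast cultures; inhibition of growth was then determined by comparison with vehicle treatment.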
# [13] = NCI Yeast Anticancer Drug Screen. Data for the bub3 strain (AID 167); settings: S. cerevisiae bub3 mutant strain, stronger effect = higher value
# In short: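 Compounds were applied to a genetically altered yeast strain carrying a cell-cycle control defect. Growth inhibition was scored against vehicle-treated controls.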
# [14] = NCI Yeast Anticancer Drug Screen. Data for the wt2 strain (AID 169);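 further: 0% = growth of vehicle-treated yeast cultures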; settings: S. cerevisiae wt2 strain growth inhibition, stronger effect = higher value
# In short: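 The panel's yeast strains carry defined changes in DNA repair or cell cycle genes. Each strain is grown with compound, and growth loss is scored relative to vehicle.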
# [15] = at 5.0 µM (retest, dose inferred, filed as 0.5)
# [16] = at 50.0 µM (retest, dose inferred, filed as 5.0)
smiles,measurement,setting,value
O=C1C(C(O)(C(F)(F)F)C(F)(F)F)CCC1C(O)(C(F)(F)F)C(F)(F)F (stereo unspecified),growth inhibition,[1]; at 1.2 µM,5% (inactive)
same,growth inhibition,[1]; at 3.7 µM,7% (inactive)
same,growth inhibition,[1]; at 11.0 µM,11% (inactive)
same,growth inhibition,[1]; at 33.0 µM,22% (inactive)
same,growth inhibition,[1]; at 100.0 µM,33% (inactive)
same,growth inhibition,[2]; at 1.2 µM,3% (inactive)
same,growth inhibition,[2]; at 3.7 µM,8% (inactive)
same,growth inhibition,[2]; at 11.0 µM,9% (inactive)
same,growth inhibition,[2]; at 33.0 µM,28% (inactive)
same,growth inhibition,[2]; at 100.0 µM,43% (inactive)
same,growth inhibition,[3]; [15],2% (inactive)
same,growth inhibition,[3]; [16],49% (inactive)
same,growth inhibition,[3]; at 50.0 µM,69.5% (inactive)
CCCCCCCCCCCCCCCCCN,growth inhibition,[4]; at 1.2 µM,-23% (inactive)
same,growth inhibition,[4]; at 3.7 µM,-25% (inactive)
same,growth inhibition,[4]; at 11.0 µM,-5% (inactive)
same,growth inhibition,[4]; at 33.0 µM,90% (active)
same,growth inhibition,[4]; at 100.0 µM,94% (active)
same,growth inhibition,[5]; at 1.2 µM,-14% (inactive)
same,growth inhibition,[5]; at 3.7 µM,11% (inactive)
same,growth inhibition,[5]; at 11.0 µM,82% (active)
same,growth inhibition,[5]; at 33.0 µM,97% (active)
same,growth inhibition,[5]; at 100.0 µM,96% (active)
same,growth inhibition,[6]; at 1.2 µM,-29% (inactive)
same,growth inhibition,[6]; at 3.7 µM,-24% (inactive)
same,growth inhibition,[6]; at 11.0 µM,86% (active)
same,growth inhibition,[6]; at 33.0 µM,97% (active)
same,growth inhibition,[6]; at 100.0 µM,96% (active)
same,growth inhibition,[7]; at 1.2 µM,-27% (inactive)
same,growth inhibition,[7]; at 3.7 µM,-17% (inactive)
same,growth inhibition,[7]; [15],26% (inactive)
same,growth inhibition,[7]; at 11.0 µM,85% (active)
same,growth inhibition,[7]; at 33.0 µM,97% (active)
same,growth inhibition,[7]; [16],96% (active)
same,growth inhibition,[7]; at 50.0 µM,3.15% (inactive) and 90.2% (active)
same,growth inhibition,[7]; at 100.0 µM,94% (active)
same,growth inhibition,[8]; at 1.2 µM,-37% (inactive)
same,growth inhibition,[8]; at 3.7 µM,-28% (inactive)
same,growth inhibition,[8]; [15],51% (inactive)
same,growth inhibition,[8]; at 11.0 µM,91% (active)
same,growth inhibition,[8]; at 33.0 µM,98% (active)
same,growth inhibition,[8]; [16],97% (active)
same,growth inhibition,[8]; at 50.0 µM,-6.55% (inactive) and 92% (active)
same,growth inhibition,[8]; at 100.0 µM,93% (active)
same,growth inhibition,[9]; at 1.2 µM,-31% (inactive)
same,growth inhibition,[9]; at 3.7 µM,-24% (inactive)
same,growth inhibition,[9]; at 11.0 µM,14% (inactive)
same,growth inhibition,[9]; at 33.0 µM,95% (active)
same,growth inhibition,[9]; at 100.0 µM,94% (active)
same,growth inhibition,[10]; [15],7% (inactive)
same,growth inhibition,[10]; [16],50% (inactive)
same,growth inhibition,[10]; at 50.0 µM,47.4% (inactive) and 92.5% (active)
same,growth inhibition,[11]; at 1.2 µM,-22% (inactive)
same,growth inhibition,[11]; at 3.7 µM,11% (inactive)
same,growth inhibition,[11]; at 11.0 µM,94% (active)
same,growth inhibition,[11]; at 33.0 µM,98% (active)
same,growth inhibition,[11]; at 100.0 µM,95% (active)
same,growth inhibition,[12]; [15],16% (inactive)
same,growth inhibition,[12]; [16],90% (active)
same,growth inhibition,[12]; at 50.0 µM,6.8% (inactive) and 37% (inactive)
same,growth inhibition,[13]; at 1.2 µM,-10% (inactive)
same,growth inhibition,[13]; at 3.7 µM,-4% (inactive)
same,growth inhibition,[13]; [15],54% (inactive)
same,growth inhibition,[13]; at 11.0 µM,90% (active)
same,growth inhibition,[13]; at 33.0 µM,98% (active)
same,growth inhibition,[13]; [16],97% (active)
same,growth inhibition,[13]; at 50.0 µM,32.8% (inactive) and 90.2% (active)
same,growth inhibition,[13]; at 100.0 µM,95% (active)
same,growth inhibition,[14]; at 1.2 µM,-15% (inactive)
same,growth inhibition,[14]; at 3.7 µM,-12% (inactive)
same,growth inhibition,[14]; at 11.0 µM,49% (inactive)
same,growth inhibition,[14]; at 33.0 µM,90% (active)
same,growth inhibition,[14]; at 100.0 µM,96% (active)
same,growth inhibition,[1]; at 1.2 µM,-31% (inactive)
same,growth inhibition,[1]; at 3.7 µM,0% (inactive)
same,growth inhibition,[1]; at 11.0 µM,90% (active)
same,growth inhibition,[1]; at 33.0 µM,97% (active)
same,growth inhibition,[1]; at 100.0 µM,94% (active)
same,growth inhibition,[2]; at 1.2 µM,-46% (inactive)
same,growth inhibition,[2]; at 3.7 µM,-3% (inactive)
same,growth inhibition,[2]; at 11.0 µM,58% (inactive)
same,growth inhibition,[2]; at 33.0 µM,97% (active)
same,growth inhibition,[2]; at 100.0 µM,96% (active)
same,growth inhibition,[3]; [15],41% (inactive)
same,growth inhibition,[3]; [16],96% (active)
same,growth inhibition,[3]; at 50.0 µM,23.5% (inactive) and 89.9% (active)
